From PubChem BioAssay AID1159580 (chemical genetic matrix, 2015)
About 2,000 (36%) of roughly 5,500 compounds were called active. Not shown: some 18% with an inconclusive outcome. No stated cut-off is given here; in the data, active means normalized growth mostly below about 0.91 (no sharp cut-off); inconclusive means no clear call, values can overlap the other calls; inactive means mostly above about 0.92. The list shows a part of the results.

Experiment: chemical genetic growth profiling, strain panel (AID 1159580);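 further: tested at 20 µM; growth read once vehicle control cultures reached saturation at 30 °C; 1 = growth at the plate median or of vehicle wells; lower values mean less growth of the strain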
Details: growth OD
[1] = S. cerevisiae deletion strains, locus YAL013W, strain DEP1, active compounds read low
[2] = S. cerevisiae deletion strains, locus YBR229C, strain ROT2, active compounds read low
[3] = S. cerevisiae deletion strains, locus YCL061C, strain MRC1, active compounds read low
[4] = S. cerevisiae deletion strains, locus YDL101C, strain DUN1, active compounds read low
[5] = S. cerevisiae deletion strains, locus YDR150W, strain NUM1, active compounds read low
[6] = S. cerevisiae deletion strains, locus YEL061C, strain CIN8, active compounds read low
[7] = S. cerevisiae deletion strains, locus YGR078C, strain PAC10, active compounds read low
[8] = S. cerevisiae deletion strains, locus YHR030C, strain SLT2, active compounds read low
[9] = S. cerevisiae deletion strains, locus YHR087W, strain rtc3, active compounds read low
[10] = S. cerevisiae deletion strains, locus YJR043C, strain POL32, active compounds read low
[11] = S. cerevisiae deletion strains, locus YJR075W, strain HOC1, active compounds read low
[12] = S. cerevisiae deletion strains, locus YKL190W, strain CNB1, active compounds read low
[13] = S. cerevisiae deletion strains, locus YLR039C, strain RIC1, active compounds read low
[14] = S. cerevisiae deletion strains, locus YLR058C, strain SHM2 (second series), active compounds read low
[15] = S. cerevisiae deletion strains, locus YLR085C, strain ARP6, active compounds read low
[16] = S. cerevisiae deletion strains, locus YLR262C, strain YPT6, active compounds read low
[17] = S. cerevisiae deletion strains, locus YML094W, strain GIM5, active compounds read low
[18] = S. cerevisiae deletion strains, locus YMR219W, strain ESC1, active compounds read low
[19] = S. cerevisiae deletion strains, locus YMR263W, strain SAP30, active compounds read low
[20] = S. cerevisiae deletion strains, locus YNL153C, strain GIM3, active compounds read low
[21] = S. cerevisiae deletion strains, locus YNL298W, strain CLA4 (second series), active compounds read low
[22] = S. cerevisiae deletion strains, locus YNL322C, strain KRE1, active compounds read low
[23] = S. cerevisiae deletion strains, locus YNR030W, strain Alg12, active compounds read low
[24] = S. cerevisiae deletion strains, locus YOL006C, strain TOP1, active compounds read low
[25] = S. cerevisiae deletion strains, locus YPL055C, strain LGE1, active compounds read low
[26] = S. cerevisiae deletion strains, locus YPL241C, strain CIN2, active compounds read low
[27] = S. cerevisiae deletion strains, locus YPR135W, strain CTF4, active compounds read low
[28] = S. cerevisiae strains, strain wild type, active compounds read low

Measured: normalized growth

CCCc1ccc(OC)cc1NC(C)=O
inactive: [1] 1.01 | [2] 1.01 | [3] 1.03 | [4] 1 | [5] 0.95 | [6] 0.996 | [7] 1.02 | S. cerevisiae deletion strains, locus YGR229C, strain SMI1, active compounds read low 0.991 | [8] 1.06 | [9] 1 | [10] 1 | [11] 0.996 | [12] 0.991 | [13] 1.02 | [14] 1.02 | [15] 1.03 | [16] 0.987 | [17] 1.03 | [18] 1.01 | [19] 1.01 | [20] 1.03 | [21] 1.05 | [22] 1.01 | [23] 1.02 | [24] 1.06 | [25] 0.99 | [26] 0.999 | [27] 1.06 | [28] 0.999

CC(C)(C)c1cc(C(C)(C)C)n(-c2ccc([N+](=O)[O-])cc2)n1
inactive: [1] 1.02 | [2] 1.01 | [3] 0.994 | [4] 1.01 | [5] 0.991 | [6] 1.02 | [7] 1.01 | [8] 1.06 | [9] 1.01 | S. cerevisiae deletion strains, locus YJL187C, strain SWE1, active compounds read low 1 | [10] 1.02 | [11] 0.997 | [12] 0.998 | [13] 1.04 | [14] 1.01 | [15] 1.01 | [16] 1.01 | [17] 1.04 | [18] 1 | [19] 0.999 | S. cerevisiae deletion strains, locus YMR307W, strain GAS1, active compounds read low 0.995 | [20] 1 | [21] 1.05 | [22] 1 | [23] 1.04 | [24] 1.06 | [25] 1.04 | [26] 1.07 | [27] 1.03 | [28] 1.01
